Assay results reported in PubChem BioAssay (NCI).
The panel holds about 79,000 compounds, 15% with a hit somewhere; the sample as a whole holds those more often. Active and inactive are the calls of the source. No stated cut-off is given here; in the data, active means growth inhibition above about 70%; inactive means the rest.

Assays:
[1] = NCI Yeast Anticancer Drug Screen. Data for the rad50 strain (AID 155);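 further: 0% = growth of vehicle-only cultures of the same strain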; details: S. cerevisiae rad50 strain growth inhibition; at 50.0 µM; hits give high values
Method in brief: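 Cells are treated with compound, grown, and their growth is then scored against vehicle-only cultures of the same repair-deficient yeast strain.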

[2] = NCI Yeast Anticancer Drug Screen. Data for the mec2-1 strain (AID 157); details: S. cerevisiae mec2-1 strain, at 50.0 µM, hits give high values
Method in brief: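 Test agents were screened against the mec2-1 yeast strain, with defined DNA repair or cell cycle alteration. Growth was scored as inhibition against vehicle-only controls.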

[3] = NCI Yeast Anticancer Drug Screen. Data for the sgs1 mgt1 strain (AID 161);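 further: 0% = growth of cultures given vehicle only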; details: S. cerevisiae sgs1 mgt1 strain, at 50.0 µM, hits give high values
Method in brief: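 Mutant yeast exposed to compound; growth scored against vehicle-only wells.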

[4] = NCI Yeast Anticancer Drug Screen. Data for the cln2 rad14 strain (AID 165);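 further: 0% = growth equal to vehicle treated cultures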; details: S. cerevisiae cln2 rad14 strain, at 50.0 µM, hits give high values
Method in brief: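 Growth of compound-exposed yeast (cln2 rad14 genotype) measured and expressed as inhibition relative to vehicle.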

[5] = NCI Yeast Anticancer Drug Screen. Data for the bub3 strain (AID 167); details: S. cerevisiae bub3 mutant strain, at 50.0 µM, hits give high values
Method in brief: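 Part of a panel of yeast mutants defective in DNA damage repair or cell cycle regulation. Each strain is grown with compound, and inhibition is calculated relative to solvent-treated cultures.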

[6] = NCI Yeast Anticancer Drug Screen. Data for the mlh1 rad18 strain (AID 175); details: S. cerevisiae mlh1 rad18 strain growth inhibition; at 50.0 µM; hits give high values
Method in brief: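 In this whole-cell yeast screen, a strain with altered DNA damage repair is challenged with compound, and its growth is measured against matched vehicle-treated controls.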

Measured: growth inhibition

O=C(Cl)c1ccc2ccccc2c1
inactive: [1] 45.8% | [2] 8.3% | [3] 3% | [4] -43% | [5] -20.4% | [6] 29.4%

O=C(Nc1ccc([N+](=O)[O-])cc1)OCc1ccccc1
inactive: [1] -14.1% | [2] -0.05% | [3] -9.35% | [4] 0.7% | [5] 1.7% | [6] -16%

COc1cc(CCCCC(=O)O)ccc1OC(=O)c1ccccc1
inactive: [1] -15.6% | [2] -4.85% | [3] 1.85% | [4] 2.05% | [5] -6.3% | [6] -5.1%

O=c1[nH]c(=O)n(C2OC(CF)C(O)C2O)cc1N1CCOCC1 (centres undefined)
inactive: [1] 16.9% | [2] 18% | [3] 18% | [4] 17.7% | [5] 19.5% | [6] 33%

O=C(Nc1ccccc1)N1CCC[C@@H]2CCCC[C@@H]21
inactive: [1] 3.2% | [2] -0.15% | [3] 0.7% | [4] -82.4% | [5] -6.8% | [6] -4.45%

O=C(CNc1ccccc1[N+](=O)[O-])Nn1cnc2ccc(S(=O)(=O)Nc3ccccc3[N+](=O)[O-])cc2c1=O
inactive: [1] 25.8% | [2] -1.25% | [3] 39.8% | [4] 15.1% | [5] 21.2% | [6] 28.5%

COc1cc2cccc(N=Cc3cccc(OC)c3OC(C)C)c2cc1OC
inactive: [1] -20.9% | [2] -13.2% | [3] 11.6% | [4] 16.1% | [5] -4.6% | [6] -8.6%

COC1(OC)OC(c2ccc([N+](=O)[O-])cc2)=C(c2ccc([N+](=O)[O-])cc2)OC1(OC)OC
inactive: [1] 56% | [2] 49.9% | [3] 38.5% | [4] 57.4% | [5] 49% | [6] 37.9%

Nc1nc(SSc2nc(N)nc3c2ncn3C2OC(CO)C(O)C2O)c2ncn(C3OC(CO)C(O)C3O)c2n1 (centres undefined)
inactive: [1] 1.4% | [2] -5.8% | [3] 3.9% | [4] -34% | [5] 9.45% | [6] -1.3%

[N-]=[N+]=CC(=O)C(CN)(Cc1ccccc1)c1ccc(Cl)cc1 (centres undefined)
inactive: [1] 35.1% | [2] 1.45% | [3] 9.1% | [4] -31.9% | [5] -9.45% | [6] 9.05%

COc1cc(C)c2cccc(C)c2n1
inactive: [1] 6.6% | [2] 3.85% | [3] -0.4% | [4] -32.2% | [5] -8.8% | [6] 8.7%

O=C1CSC(c2ccco2)N1CCN1C(=O)CSC1c1ccco1 (centres undefined)
inactive: [1] -19% | [2] -5% | [3] -12.7% | [4] -39.4% | [5] -8.6% | [6] -15.7%

NC(N)=NCCCc1ccccc1
inactive: [1] 7.05% | [2] 7.25% | [3] 0.8% | [4] 1.85% | [5] 4% | [6] -3.55%

O=C(O)COc1ccc(C(=O)/C(SS/C(C(=O)c2ccc(OCC(=O)O)c(Cl)c2Cl)=C2\C=C(c3ccccc3Cl)SS2)=C2/C=C(c3ccccc3Cl)SS2)c(Cl)c1Cl
inactive: [1] -20.8% | [2] -29.1% | [3] -6.05% | [4] 7.05% | [5] -19.9% | [6] -27.1%

CCCCCCCCN(CCCCCCCC)CC(O)c1cc(-c2ccccc2)nc2c(-c3ccccc3)cccc12 (centres undefined)
inactive: [1] 46.8% | [2] 32.5% | [3] 49.2% | [4] 51.1% | [5] 26.1% | [6] 48.5%

C=CCCCCCCCCCCCCCCCCCC
inactive: [1] -3.55% | [2] -3.8% | [3] 2.8% | [4] 5.9% | [5] -5.3% | [6] 6.2%

CCC(/C=C/C(C)C1CCC2C3CC=C4CC(OC(=O)Nc5ccccc5)CCC4(C)C3CCC12C)C(C)C (centres undefined)
inactive: [1] -6.65% | [2] 2.1% | [3] -4.9% | [5] 5.55% | [6] 57.5%
active: [4] 77.2%

CCOC(=O)c1nc2c(C)nc(N)nc2[nH]c1=O
inactive: [1] -0.35% | [2] -1.2% | [3] -12% | [4] -32.1% | [5] -5.6% | [6] -3.1%

Cc1noc(NC2=CC(=O)C(=O)c3ccccc32)c1C
inactive: [1] 34.8% | [2] 8.45% | [3] 40.8% | [4] 8% | [5] 28.6% | [6] 42.7%

CCCCCCN(CCCCCC)C1=CC(=O)C(=O)c2ccccc21
inactive: [1] 52.9% | [2] 31.8% | [3] 48.4% | [4] 60% | [5] 35.1% | [6] 54.2%

CNC(=S)N/N=C/c1nc2ccccc2c(=O)n1-c1ccc(Cl)cc1
inactive: [1] 19.6% | [2] 0.75% | [3] 36.6% | [4] 2.55% | [5] -2.5% | [6] 10.2%

N#CC(C#N)=C(O)/C(=C/c1ccccc1[N+](=O)[O-])NC(=O)c1ccccc1
inactive: [1] 2.75% | [2] -5.6% | [3] -3.65% | [4] 23.9% | [5] 1.75% | [6] 40.4%

O=C(Nc1nc2ccsc2s1)c1ccccc1
inactive: [1] -15.8% | [2] -3% | [3] -4% | [4] -34.9% | [5] -8% | [6] -10.8%

COc1cc(/C=C2\N=C(C)OC2=O)ccc1O
inactive: [1] -2.8% | [2] -6.5% | [3] 5.7% | [4] -65.5% | [5] 2.95% | [6] 2.05%

C[N+](C)(C)CC(O)CC#N (centres undefined)
inactive: [1] -2.25% | [2] 1.75% | [3] -4% | [4] -8.35% | [5] 0.55% | [6] -1.8%

O=C(O)[C@H]1C[C@H](O)CCN1
inactive: [1] -30.4% | [2] -8.65% | [3] -34.2% | [4] 1.25% | [5] -3.85% | [6] -10.6%

CN(C)c1ccc(/[N+]([O-])=C/c2cccc3ccccc23)cc1
inactive: [1] 3.05% | [2] 22.6% | [3] 15.2% | [4] -51.9% | [5] 60.3% | [6] 38.4%

Cc1nc2c(ncn2C2OC(CO)C(O)C2O)c(=O)[nH]1 (centres undefined)
inactive: [1] -2.7% | [2] 11.2% | [3] -2.7% | [4] -3.7% | [5] 0.85% | [6] -18.4%

N#C/C(N)=C(\C#N)NC=NCCO
inactive: [1] 5.35% | [2] 7.75% | [3] 13.2% | [4] 18% | [5] 10.6% | [6] -37.8%

Cc1cccn(C(=O)c2ccccc2)c1=N
inactive: [1] -8.2% | [2] 4.1% | [3] 1.35% | [4] -41.7% | [5] -16.9% | [6] 29.3%

c1ccc(N=C(N2CCCC2)N(CCN2CCCC2)c2ccccc2)cc1
inactive: [1] -39.4% | [2] -58.1% | [3] -36.4% | [4] 1.35% | [5] -14.2% | [6] -28.2%

CCOC(=O)/C(C#N)=C/c1ccc(Br)cc1
inactive: [1] 15.7% | [2] 0.8% | [3] 0.3% | [4] -4.25% | [5] 7.5% | [6] 21.3%

N#CC(C#N)=CNC(=S)Nc1ccc(Cl)c(Cl)c1
inactive: [1] 44.1% | [2] 39.7% | [3] 47.6% | [4] 37.7% | [5] 36% | [6] 62.5%

C[N+]1(C)CCN(S(=O)(=O)c2ccccc2)c2ccccc21
inactive: [1] -10.1% | [2] -13.4% | [3] -4.35% | [4] -7.95% | [5] -19.6% | [6] -18.4%

O=C(CCCCCCCCC(=O)NO)NO
inactive: [1] -10.8% | [2] 0.45% | [3] -2.9% | [4] 4% | [5] -2.95% | [6] -2.5%

COc1ccc(C2=NC(=O)OC2(C)C)cc1
inactive: [1] -6.95% | [2] -20.2% | [3] -5.7% | [4] -11% | [5] -8.6% | [6] -10.2%

N#CC(c1ccccc1)N(C(N)=O)c1ccccc1 (centres undefined)
inactive: [1] -3.15% | [2] 8.5% | [3] 8.05% | [4] -2.85% | [5] 6.4% | [6] 4.2%

CCN(CC)c1ccc(N)cc1
inactive: [1] -4.05% | [2] -9.9% | [3] 26.1% | [4] -4.4% | [5] -3.1% | [6] 35.1%

O=C1N=C2SC(=S)NC(=S)N2NC12c1ccccc1-c1ccccc12
inactive: [1] 30.1% | [2] -11.4% | [3] 31% | [4] 10.5% | [5] 16.4% | [6] 19.6%
